Screens as filed in PubChem.
Most compounds without a hit are left out; they make up all but 19% or so of the library.
HT1080 IDH1KD tx – qHTS for induction of synthetic lethality in tumor cells producing 2HG: qHTS for the HT-1080-IDH1KD cell line; HT-1080 IDH1 knockdown viability, ATP luminescence, 48 h; Potency, µM (top dose mostly 46.1 µM), without a hit: top-dose activity, negative = toxicity, actives largely listed as cytotoxic; 360,000 compounds, 2% hits;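 note: potency is the fitted concentration of half-maximal effect; 0% = DMSO wells and -100% = cell-free medium wells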
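Assay cells: HT-1080 with IDH1 knockdown, 750 per well, RPMI/5% FBS. Exposure: 48 h at 37 °C following 2 h pre-incubation. Read: CellTiter-Glo luminescence; fitted concentration-response, curve class assigned.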
TDP1 cell CPT – qHTS for Inhibitors of human tyrosyl-DNA phosphodiesterase 1 (TDP1): qHTS in cells in presence of CPT. AID 686979, 2013. Potency, µM (titrated, usually from 46.2 µM), without a hit: at the highest dose activity change, negative = growth inhibition, most hits filed as inhibitors. chicken DT40 Tdp1-/-;hTDP1 cells + 20 nM CPT, ATP luminescence, 48 h. 420,000 compounds, 12% hits; note: potency is the fitted concentration of half-maximal effect; nearly all actives have a fitted effect of over 55% in size
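Cell growth measured by CellTiter-Glo luminescence after a minimum 48 h, 37 C compound exposure with 20 nM CPT in Tdp1-knockout DT40 cells stably expressing hTDP1, seeded 400/well; qHTS titration format.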
IL1B secr inh – qHTS for Inhibitors of Inflammasome Signaling: IL-1-beta AlphaLISA Primary Screen; THP-1 LPS/ATP IL-1B secretion, AlphaLISA, 16 h; hits give low values; activity change, % at 57.5 µM; 360,000 compounds, 4.7% hits; in the data active = activity change below about -50%; inconclusive = mostly about -30% to -49%
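Secreted IL-1B measured by AlphaLISA bead assay after 16 h compound exposure of THP-1 cells; compounds (final up to 57.5 uM) added 1 h before LPS (250 ng/mL) and ATP (1.25 mM) stimulation; lower signal means less secretion.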
HT1080NT lethal – qHTS for induction of synthetic lethality in tumor cells producing 2HG: qHTS for the HT-1080-NT fibrosarcoma cell line | HT-1080-NT fibrosarcoma viability, CellTiter-Glo ATP luminescence, 48 h | Potency, µM (titrated, usually from 46.1 µM), inactives show at the top dose activity, negative = less viability, actives largely listed as cytotoxic | 360,000 compounds, 1.6% hits;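 note: NT is the 2HG producing partner of a matched IDH1 knockdown line; potency is the fitted concentration of half-maximal effect; 0% = DMSO-treated cells and -100% = media-only wells without cells; nearly all actives have a fitted effect of over 55% in size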
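Viability of the 2HG-overproducing fibrosarcoma line after 48 hours of compound exposure at 37 degrees C was determined by luminescence with CellTiter-Glo, and concentration-effect curves were then fitted and categorized.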
TDP1 cell noCPT – qHTS for Inhibitors of human tyrosyl-DNA phosphodiesterase 1 (TDP1): qHTS in cells in absence of CPT; DT40 Tdp1-/- hTDP1 cells, no CPT, ATP luminescence, 48 h; 420,000 compounds, 15% hits; Potency, µM (doses to about 46.2 µM), for the others: at the top dose activity change, negative = growth inhibition, hits mostly inhibitors; AID 686978, 2013; note: potency is the fitted concentration of half-maximal effect; nearly all actives have a fitted effect of over 55% in size
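Chicken DT40 Tdp1-/- cells stably complemented with human TDP1 were seeded at 400 cells/well with DMSO in place of 20 nM camptothecin. After compound pinning, cells grew at least 48 hr at 37 °C; viability read by CellTiter-Glo luminescence.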
* hit, by the source's call; [ ] = remark or other dose. Unless noted, calls come from the whole dose curve; as a rule, active = well fitted curve in the direction sought with a large enough effect; inconclusive = small, poorly fitted or top-dose-only effect, or another doubt; inactive = no such curve, though single readings can be large; an effect the other way counts as inactive or inconclusive. Unless noted, % is set by controls: 0 for no effect and ±100 for the full control effect.

For O=C(NCCN1CCCCC1)Nc1ccc(Cl)cc1 the results were HT1080 IDH1KD tx -13%, TDP1 cell CPT 29%, IL1B secr inh 10, HT1080NT lethal -15% and TDP1 cell noCPT -2%.
For COc1ccc2ccccc2c1CN1CCN(C(=O)c2ccccc2)CC1 the results were HT1080 IDH1KD tx -14%, TDP1 cell CPT inconclusive, IL1B secr inh inconclusive, HT1080NT lethal -27% and TDP1 cell noCPT 15µM*.
Screening COc1ccc(N2CCN(S(=O)(=O)CCNC(=O)COc3ccccc3F)CC2)cc1 returned TDP1 cell CPT 2% and TDP1 cell noCPT -26%.
For Cc1cccc(-c2noc(CCCC(=O)NCc3ccco3)n2)c1 the results were TDP1 cell CPT 15µM* and TDP1 cell noCPT 16µM*.
`COc1ccc(Cl)cc1NC(=O)CN(C)C(=O)c1n[nH]c2ccccc12` gave HT1080 IDH1KD tx -10%, TDP1 cell CPT 2%, IL1B secr inh 8, HT1080NT lethal -29% and TDP1 cell noCPT inconclusive.
`COc1cccc(-c2cncnc2NCCN2CCOCC2)c1` gave TDP1 cell CPT 0.82µM* and TDP1 cell noCPT 2.9µM*.
COc1cc(=O)n2c(c1C(=O)NC(C)c1ccco1)CCN(C(=O)c1ccnc(Cl)c1)CC2 (stereo unspecified) was read as TDP1 cell CPT 15%[9.04 µM] and TDP1 cell noCPT -2%.
For Cn1c(=O)n(C)c2cc(NS(=O)(=O)c3ccc4c(c3)CCCC4)ccc21 the results were HT1080 IDH1KD tx inconclusive, TDP1 cell CPT 18µM*, IL1B secr inh -18, HT1080NT lethal inconclusive and TDP1 cell noCPT inconclusive.
For CC(=O)NCCn1c(SCc2ccccc2C)nc2ccccc2c1=O the results were HT1080 IDH1KD tx -15%, TDP1 cell CPT inconclusive, IL1B secr inh 21, HT1080NT lethal -5% and TDP1 cell noCPT 16µM*.
O=C(COc1ccc2ccccc2c1)N1c2ccccc2Sc2ccccc21 was read as HT1080 IDH1KD tx inconclusive, TDP1 cell CPT inconclusive, IL1B secr inh -19, HT1080NT lethal -15%[9.24 µM] and TDP1 cell noCPT inconclusive.
Screening COc1ccc(NC(=O)CSc2cc(C)ccc2C)cn1 returned HT1080 IDH1KD tx 13%, TDP1 cell CPT inconclusive, IL1B secr inh -22, HT1080NT lethal 7% and TDP1 cell noCPT 16µM*.
Screening NNC(=O)c1nc(-c2ccccc2)n2c1CCCCC2 returned HT1080 IDH1KD tx 0%, TDP1 cell CPT -2%, IL1B secr inh 0, HT1080NT lethal 1% and TDP1 cell noCPT -5%.
For CCCC(C)Sc1nc2c([nH]1)c(=S)n(C)c(=O)n2C (stereo unspecified) the results were HT1080 IDH1KD tx -10%, TDP1 cell CPT 4.6µM*, IL1B secr inh -102*, HT1080NT lethal -6% and TDP1 cell noCPT 4.6µM*.
For CC(=O)N1CCC(C(=O)N2CCN(S(=O)(=O)c3ccc(F)cc3)CC2)CC1 the results were HT1080 IDH1KD tx -12%, TDP1 cell CPT 0%, IL1B secr inh inactive, HT1080NT lethal -2% and TDP1 cell noCPT 18µM*.
Screening CC(C)CCN1C(=O)c2ccccc2C1c1nnnn1C(C)C (stereo unspecified) returned HT1080 IDH1KD tx 28%, TDP1 cell CPT inconclusive, IL1B secr inh 0, HT1080NT lethal 14% and TDP1 cell noCPT inconclusive.
For COc1ccc(O)c(CN2CCCN(c3nc(C)c4cc(C)c(C)cc4n3)CC2)c1 the results were TDP1 cell CPT -1%[9.04 µM] and TDP1 cell noCPT -14%.
Screening CCOc1ccc(NS(=O)(=O)c2ccc(OC)c(C)c2)cc1 returned HT1080 IDH1KD tx inconclusive, TDP1 cell CPT inconclusive, IL1B secr inh 2, HT1080NT lethal -4% and TDP1 cell noCPT inconclusive.
`CC(C)(C)c1ccc(-n2nc(C(N)=O)c(O)cc2=O)cc1` gave HT1080 IDH1KD tx 1%, TDP1 cell CPT inconclusive, IL1B secr inh 10, HT1080NT lethal -4% and TDP1 cell noCPT inconclusive.
Screening Cc1cccc(OCC(=O)Nc2ccc3c(c2)nc(CCN2CCCCC2)n3C)c1 returned HT1080 IDH1KD tx 1%, TDP1 cell CPT -17%, IL1B secr inh -50*, HT1080NT lethal -5% and TDP1 cell noCPT -25%.
`COc1ccccc1N1CC(C(=O)OC(C)C(=O)Nc2ccc(F)cc2)CC1=O` (stereo unspecified) gave HT1080 IDH1KD tx -1%, TDP1 cell CPT 5%, IL1B secr inh 1, HT1080NT lethal 5% and TDP1 cell noCPT 5%.
For COc1cccc(Cn2c(Cn3c(-c4cnccn4)nc4ccccc43)nc3ccccc32)c1 the results were HT1080 IDH1KD tx -28%, TDP1 cell CPT -15%, IL1B secr inh 0, HT1080NT lethal 2% and TDP1 cell noCPT inconclusive.
Screening O=C(COC(=O)c1cccc(S(=O)(=O)Nc2ccc(F)cc2)c1)NCCN1C(=O)CSC1=O returned HT1080 IDH1KD tx 5%, TDP1 cell CPT 5%, IL1B secr inh 21, HT1080NT lethal 6% and TDP1 cell noCPT -10%.
O=C1OC(Oc2ccccc2)(c2ccccc2)c2ccccc21 (stereo unspecified) was read as HT1080 IDH1KD tx -19%, TDP1 cell CPT 5%, IL1B secr inh -19, HT1080NT lethal 3% and TDP1 cell noCPT -29%.
For COC(=O)CSc1nc(N)c(C#N)c(-c2ccc(O)cc2)c1C#N the results were HT1080 IDH1KD tx 6%, TDP1 cell CPT 7%, IL1B secr inh -70*, HT1080NT lethal -2% and TDP1 cell noCPT 16%.
Screening COc1ccc(S(=O)(=O)NCc2ccc(C(=O)NCCN(C)Cc3ccccc3)cc2)cc1 returned HT1080 IDH1KD tx -15%, TDP1 cell CPT 18µM*, IL1B secr inh -20, HT1080NT lethal -28% and TDP1 cell noCPT 21µM*.
COc1cccc(-c2sc3ccc(OC)cc3c2-c2cnc(N3CCOCC3)nc2)c1 was read as HT1080 IDH1KD tx -12%, TDP1 cell CPT -9%, IL1B secr inh -8, HT1080NT lethal 4% and TDP1 cell noCPT -24%.
`C=CCNc1cc(=O)n(Cc2ccccc2)c(=O)[nH]1` gave HT1080 IDH1KD tx 7%, TDP1 cell CPT inconclusive, IL1B secr inh 18, HT1080NT lethal 11% and TDP1 cell noCPT 18µM*.
Screening CCCOc1cccc(C(=O)NC(=S)Nc2cccc(C(F)(F)F)c2)c1 returned HT1080 IDH1KD tx 15%[9.24 µM], TDP1 cell CPT inconclusive, IL1B secr inh -57*, HT1080NT lethal inconclusive and TDP1 cell noCPT inconclusive.
For O=C(CSc1nnc(Cc2cccs2)n1Cc1ccco1)Nc1cc(Cl)cc(Cl)c1 the results were HT1080 IDH1KD tx -24%, TDP1 cell CPT 26µM*, IL1B secr inh inconclusive, HT1080NT lethal -24% and TDP1 cell noCPT inconclusive.
